Peg3 imprint: genomic imprint erasure induction; mouse ES Peg3-LacZ reporter, beta-gal luminescence, 40 h; Potency, µM (titrated, usually from 60.7 µM), for the others: at the top dose activity change, positive = activation, most hits filed as activators; hit rate 0.02% among 110,000; AID 1948
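Each well holds 300 Peg3LacZ-Neo (maternal) female ES cells incubated 40 h at 37C, 5% CO2. LacZ is measured by BetaGlo luminescence, with AC50 and maximum efficacy derived from dose-response curves.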
p53ts 32C tox: kills p53ts cells at the permissive temperature; hit rate 0.93% among 130,000; H1299-p53A138V at 32C, ATP luminescence viability, 24 h; Potency, µM (doses to about 46.1 µM), for the others: at the top dose activity change, negative = cytotoxicity, usual class: cytotoxic;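 further: 0% = DMSO and -100% = full killing by reference compound; nearly all actives have a fitted effect of over 55% in size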
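Viability by ATPlite luminescence after 24 h compound treatment (up to 46 uM) at the permissive 32C. Cells are H1299 carrying p53 A138V. Scale runs from DMSO basal to 100 uM tamoxifen as full kill; AC50 from Hill fits.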
p53ts 39C tox: kills p53ts cells at the nonpermissive temperature | H1299-p53A138V viability at 39C, ATP luminescence, 24 h | Potency, µM (titrated, usually from 46.1 µM), without a hit: at the top dose activity change, negative = cell killing, actives largely listed as cytotoxic | hit rate 1.5% among 130,000; further: on the % scale 0 is the no-effect control and ±100 the full control effect; nearly all actives have a fitted effect of over 55% in size
Numbers without * were called inactive; ? = inconclusive; . = no result shown; [ ] = dose if it differs, or a comment. Sampled rows, rich in hits. Any-hit rate of the full collection: about 1.8%. The call rests on the fitted dose curve; in most records, active means well fitted curve in the direction sought with a large enough effect; inconclusive means small, poorly fitted or top-dose-only effect, or another doubt; inactive means no such curve, though single readings can be large; an effect the other way counts as inactive or inconclusive. Potency means the concentration at half of the fitted maximal effect.

SMILES	Peg3 imprint	p53ts 32C tox	p53ts 39C tox
Cc1ccc(O)c(NC(=O)c2cc(-c3ccc4c(c3)OCO4)on2)c1	-43.3%[10.9 µM]	?	?
CNS(=O)(=O)c1ccc(NC(=O)c2cnn3c(C(F)F)cc(-c4ccccc4)nc23)cc1	5.5%[10.9 µM]	6.4%	12.6µM*
CNc1nnc(-c2ccc(N(C)C)cc2)s1	.	6.31µM*	7.94µM*
CCOC(=O)c1cccc(NC(=O)c2ccc3c(Cl)c4c(nc3c2)CCC4)c1	15.5%[10.9 µM]	?	0.794µM*
O=C(Cc1cc(=O)[nH]c(=O)[nH]1)NCCN1CCOCC1	-49.6%	12.6µM*	?
Cc1c(C(=O)Nc2cccc(C(F)(F)F)c2)oc2ccc3c(c12)C(=O)CC(C)(C)O3	-14.4%[10.9 µM]	-29.5%	15.8µM*
NC[C@H]1O[C@H](n2cnc3c(N)ncnc32)C[C@@H]1O	11.5%[10.9 µM]	-2.0%[9.22 µM]	1.9%[9.22 µM]
Cc1cc(C)cc(NC(=O)CCc2nnc3n(CC(C)C)c(=O)c4ccccc4n23)c1	24.8%[10.9 µM]	10.4%	-7.8%
CCC1=C2CC[C@H]3C(=O)NC(=O)[C@H]3[C@H]2[C@@]2(C)C(=NCCOC)OC(=O)N2C1=O	-5.6%	6.8%	17.3%
Cc1nc2cc(NC(=O)NCc3ccc4c(c3)OCO4)ccc2o1	1.8%	-0.2%	-4.4%
CCC1CCCCN1C(=O)CSc1n[nH]c(-c2ccccc2Cl)n1 (stereo not drawn)	9.2%[10.9 µM]	-15.0%	?
COC(=O)CC1=COC(O)C2C(CO)=CC[C@@H]12 (stereo partly drawn)	.	-6.1%[9.22 µM]	-8.1%[9.22 µM]
COc1cccc(-c2nccc(NCc3cccc(C)c3)n2)c1	-30.7%	2.7%	-9.2%
Cc1cnc(CNc2nc(-c3ccc(N(C)C)cc3)nc3ccccc23)cn1	.	10µM*	10µM*
CCCCN(C)CCCNC(=O)Cn1ncc2c3ccccc3n(Cc3ccccc3)c2c1=O	-17.2%[10.9 µM]	-0.1%	-13.0%
O=C(Oc1ccccc1)N1CCC2(CC1)CCN(c1ccncc1)CC2	.	-9.6%	-9.1%
Cc1nc2nc(-c3ccccc3)cc(=O)n2[nH]1	-88.9%	15.8µM*	12.6µM*
CCn1c(NC(C)=O)nc2ccccc21	.	6.0%	26.0%
CCc1c(C)sc2c1CCN(C(=O)Nc1ccccc1Cl)C2c1ccc(OC)cc1 (stereo not drawn)	-17.5%[10.9 µM]	-1.1%	-24.2%
CCc1ccc2occ(CC(=O)Nc3c(C(=O)Nc4ccc(Cl)cc4)oc4ccccc34)c2c1	-14.9%[10.9 µM]	1.5%	-25.2%
CCc1ccc(NC(=O)c2ccc(F)c(S(=O)(=O)NC3CCCCCC3)c2)cc1	-19.6%[10.9 µM]	15.9%	-9.0%
Cc1cc(C)cc(-n2ccn(CC(=O)Nc3ccccc3F)c(=O)c2=O)c1	-4.6%[10.9 µM]	-3.6%	-12.5%
COc1cc(-c2ccno2)ccc1S(=O)(=O)N1CCN(c2ccccc2)CC1	-10.4%[10.9 µM]	0.0%	?
COc1ccc(CNc2ncncc2-c2ccoc2)c(OC)c1	-14.1%	-6.7%	-7.1%
CCn1cc(C(=O)N(C)Cc2ccccc2)c(=O)c2cc(S(=O)(=O)N3CCc4ccccc4C3)ccc21	8.3%[10.9 µM]	9.9%	8.8%
SMILES	Peg3 imprint	p53ts 32C tox	p53ts 39C tox
CCCCN(C)CCCNC(=O)Cn1ncc2c3ccccc3n(Cc3ccccc3F)c2c1=O	-5.7%[10.9 µM]	-4.0%	12.6µM*
CC(CNC(=O)c1ccc2c(c1)nc1n2CCCCC1)c1ccccc1 (stereo not drawn)	-12.3%[10.9 µM]	?	12.6µM*
Cc1ccc2nc(CN3CCN(C(=O)Nc4ccc(C)c(F)c4)CC3)oc2c1	10.1%[10.9 µM]	2.9%	-11.7%
COc1ccc(C(=O)Nc2ccc3oc(-c4ccc5ccccc5c4)nc3c2)cc1Br	-7.7%[10.9 µM]	-6.7%	?
COC(=O)C(NC(=O)CC(C)C)(Nc1nc2c(s1)CCCC2)C(F)(F)F (stereo not drawn)	-4.9%[10.9 µM]	2.0%	-1.7%
CCOc1cc(-c2nc3c(c(CC)nn3-c3ccccc3)c3cc(OC)c(OC)cc23)ccc1O	-9.3%[10.9 µM]	-1.1%	19.7%
COc1ccc(NC(=O)N2CCN(c3cc(-c4noc(C)n4)ccc3C)CC2)c(OC)c1	-11.8%[10.9 µM]	7.7%	-26.4%
O=C(Nc1ccc2oc(-c3cccc4c(Br)cccc34)nc2c1)c1cccc(Cl)c1	-3.6%[10.9 µM]	1.4%	0.1%
CC1CCCN(CCCNC(=O)c2ccc3c(c2)N(Cc2cccc(Cl)c2)C(=O)c2ccccc2S3(=O)=O)C1 (stereo not drawn)	-17.0%[10.9 µM]	3.3%	12.6µM*
Cc1cc(NC(=O)c2ccc3c(c2)OCO3)no1	-77.6%	10µM*	12.6µM*
CC1=C(\C=C/C(C)=C/C=C\C(C)=C\C(=O)O)C(C)(C)CCC1	-21.7%	21.6%	4.6%
COc1ccc(-c2nn(-c3cccc([N+](=O)[O-])c3)c3c2cnc2cc4c(cc23)OCO4)cc1	-3.7%[10.9 µM]	9.4%	-5.0%
COc1ccc(CNc2nc(-c3ccc(N(C)C)cc3)nc3ccccc23)c(OC)c1	-33.3%	12.6µM*	15.8µM*
c1ncc(-c2ccoc2)c(NC2CC2)n1	?	3.8%	4.9%
O=C1c2ccccc2NC(c2ccc3c(c2)OCCO3)N1c1ccc2c(c1)OCCO2 (stereo not drawn)	-89.1%	6.31µM*	5.01µM*
COc1ccc2[nH]cc(CCNc3ccnc(-c4ccccc4C)n3)c2c1	-19.3%	7.5%	-7.3%
CCc1ccc(NC(=O)c2sc3nc(C)c(C(=O)Nc4ccc(C)cc4C)c(-c4ccco4)c3c2N)cc1	-10.5%[10.9 µM]	-8.1%	1.7%
c1ccc(CN2CCC3(CC2)SSC2(CCN(Cc4ccccc4)CC2)SS3)cc1	-4.8%[10.9 µM]	-2.1%[9.22 µM]	5.5%[9.22 µM]
CCOc1cc(CNCCSc2nnnn2C)ccc1OCc1ccc(Cl)cc1Cl	-13.5%[10.9 µM]	35.5µM*	12.6µM*
Cc1cccc(NC(=O)CSc2nc3c(oc4ccccc43)c(=O)n2-c2ccccc2)c1C	?	15.7%	-0.3%
C=CS(=O)(=O)c1ccc(Oc2ccc(S(=O)(=O)C=C)cc2)cc1	-23.3%	-84.4%	10µM*
COc1ccc(CC(=O)Nc2sc3c(c2C(=O)Nc2cccc(C)c2)CCCCC3)cc1	-8.7%[10.9 µM]	-26.8%	10µM*
CC(C)Oc1ccc(CNS(=O)(=O)c2ccc(-c3cc(C(F)(F)F)on3)s2)cc1	-5.2%[10.9 µM]	1.0%	2.1%
COc1cc(/C=C/C(=O)c2cccs2)cc(OC)c1OC	-30.6%	6.31µM*	?
Cc1ccccc1C(=O)Nc1ccc2c(c1)OCO2	.	10µM*	12.6µM*
SMILES	Peg3 imprint	p53ts 32C tox	p53ts 39C tox
CN(C)c1ccc(/C=N/n2ncc3ccccc32)cc1	-68.6%	12.6µM*	15.8µM*
COc1ccc2c(=O)c(-c3ccccc3)coc2c1	-58.9%	?	5.01µM*
Cc1ccc(S(=O)(=O)c2nc(-c3cccs3)oc2SC(C)C)cc1	-12.5%[10.9 µM]	19.8%	?
C=CCSc1nnc(-c2ccc(Cl)cc2Cl)o1	-30.7%	?	-24.2%
CCCN(C(=O)Cn1nc(Cc2ccncc2)c2ccccc2c1=O)c1ccccc1C	-14.8%[10.9 µM]	7.3%	15.4%
Cc1nn(C)cc1/C=C/C(=O)c1cccs1	.	12.6µM*	?
Cc1cccc(N2CCN(c3ncnc4onc(C)c34)CC2C)c1 (stereo not drawn)	-11.7%[10.9 µM]	?	20µM*
Cc1cc(C(=O)Nc2ccccn2)no1	-74.0%	-10.8%	-8.4%
Cc1nn2c(=O)cc(COC(=O)c3ccc(NC(=O)CCc4ccccc4)cc3)nc2s1	5.5%[10.9 µM]	9.2%	4.2%
CS(=O)(=O)Nc1cccc(-c2ccc3ncnc(NCc4cccs4)c3c2)c1	-6.6%	-8.4%	-25.8%
Cc1ccc(C)c2[nH]c(=O)c(CCNC(=O)c3cc4ccccc4o3)cc12	5.3%	16.5%	-12.3%
